Measurements as given in PubChem BioAssay AID1159580 (chemical genetic matrix, 2015).
Among all 5,500 compounds or so, about 2,000 (36%) were called active. Another 18% or so got no clear call; they are omitted. Cut-off read from the data, not from the text of the source: active = normalized growth mostly below about 0.91 (no sharp cut-off); inconclusive = no clear call, values can overlap the other calls; inactive = mostly above about 0.92. The list shows a part of the results.

Experiment: chemical genetic growth profiling, strain panel (AID 1159580);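 note: tested at 20 µM; growth read once vehicle control cultures reached saturation at 30 °C; 1 = growth at the plate median or of vehicle wells; lower values mean less growth of the strain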
Settings: S. cerevisiae deletion strains, growth OD
[1] = locus YAL040C, strain CLN3, stronger effect = lower value
[2] = locus YCL061C, strain MRC1 (second series), stronger effect = lower value
[3] = locus YDR363W, strain ESC2, stronger effect = lower value
[4] = locus YER002W, strain NOP16, stronger effect = lower value
[5] = locus YNL175C, strain NOP13, stronger effect = lower value
[6] = locus YNL197C, strain WHI3, stronger effect = lower value
[7] = locus YNL224C, strain SQS1, stronger effect = lower value
[8] = locus YOR083W, strain WHI5 (second series), stronger effect = lower value

Measured: normalized growth

O=[N+]([O-])c1cccc2cn[nH]c12
inactive: locus YAL021C, strain ccr4, stronger effect = lower value 1.01 | locus YAL026C, strain drs2, stronger effect = lower value 1 | locus YAL030W, strain snc1, stronger effect = lower value 1 | [1] 0.985 | locus YBL061C, strain skt5, stronger effect = lower value 0.996 | locus YBR009C, strain hhf1, stronger effect = lower value 1 | locus YBR023C, strain chs3, stronger effect = lower value 0.991 | locus YBR171W, strain sec66, stronger effect = lower value 0.981 | locus YBR231C, strain swc5, stronger effect = lower value 0.982 | locus YBR279W, strain paf1, stronger effect = lower value 1 | locus YCL011C, strain gbp2, stronger effect = lower value 0.983 | locus YCL016C, strain dcc1, stronger effect = lower value 0.989 | [2] 1 | locus YCL061C, strain MRC1, stronger effect = lower value 0.997 | locus YCL069W, strain vba3, stronger effect = lower value 0.986 | locus YCR088W, strain abp1, stronger effect = lower value 0.98 | locus YDL005C, strain med2, stronger effect = lower value 0.997 | locus YDL040C, strain nat1, stronger effect = lower value 1 | locus YDR001C, strain nth1, stronger effect = lower value 0.99 | locus YDR069C, strain doa4, stronger effect = lower value 0.982 | locus YDR137W, strain rgp1, stronger effect = lower value 0.996 | locus YDR159W, strain sac3, stronger effect = lower value 0.991 | locus YDR195W, strain ref2 1.02 | locus YDR297W, strain sur2, stronger effect = lower value 0.988 | locus YDR334W, strain swr1, stronger effect = lower value 0.997 | locus YDR335W, strain msn5, stronger effect = lower value 0.986 | [3] 1.01 | locus YDR392W, strain spt3, stronger effect = lower value 1.02 | locus YEL003W, strain gim4, stronger effect = lower value 1 | locus YEL037C, strain rad23, stronger effect = lower value 1 | locus YEL061C, strain CIN8 (second series), stronger effect = lower value 0.979 | [4] 0.987 | locus YER015W, strain faa2, stronger effect = lower value 0.994 | locus YER016W, strain bim1, stronger effect = lower value 1 | locus YER111C, strain swi4, stronger effect = lower value 0.989 | locus YER155C, strain BEM2 (second series), stronger effect = lower value 1.01 | locus YFR010W, strain ubp6, stronger effect = lower value 0.988 | locus YGL167C, strain pmr1, stronger effect = lower value 0.998 | locus YGL173C, strain kem1, stronger effect = lower value 1.01 | locus YGL227W, strain vid30, stronger effect = lower value 1.01 | locus YGL240W, strain doc1, stronger effect = lower value 1.01 | locus YGL253W, strain hxk2, stronger effect = lower value 0.99 | locus YGR229C, strain SMI1, stronger effect = lower value 0.999 | locus YHR013C, strain ard1, stronger effect = lower value 1.05 | locus YHR027C, strain rpn1, stronger effect = lower value 0.994 | locus YHR030C, strain SLT2, stronger effect = lower value 1.03 | locus YHR079C, strain IRE1, stronger effect = lower value 1.03 | locus YHR142W, strain chs7, stronger effect = lower value 0.995 | locus YJL092W, strain hpr5, stronger effect = lower value 0.989 | locus YJL095W, strain BCK1 (second series), stronger effect = lower value 1 | locus YJL095W, strain BCK1, stronger effect = lower value 1.03 | locus YJL115W, strain asf1, stronger effect = lower value 0.984 | locus YJL129C, strain trk1, stronger effect = lower value 1 | locus YJL154C, strain vps35, stronger effect = lower value 0.981 | locus YJL164C, strain tpk1, stronger effect = lower value 0.988 | locus YJL166W, strain qcr8, stronger effect = lower value 0.992 | locus YJL187C, strain SWE1, stronger effect = lower value 0.999 | locus YJR066W, strain TOR1, stronger effect = lower value 0.947 | locus YJR075W, strain HOC1, stronger effect = lower value 1.01 | locus YKL160W, strain elf1, stronger effect = lower value 0.958 | locus YKR026C, strain gcn3, stronger effect = lower value 1 | locus YKR091W, strain srl3, stronger effect = lower value 0.988 | locus YLL001W, strain dnm1, stronger effect = lower value 0.999 | locus YLL026W, stronger effect = lower value 0.98 | locus YLL041C, strain sdh2, stronger effect = lower value 0.985 | locus YLR027C, strain aat2, stronger effect = lower value 1 | locus YLR113W, strain HOG1, stronger effect = lower value 1 | locus YLR221C, strain rsa3, stronger effect = lower value 0.995 | locus YLR258W, strain gsy2, stronger effect = lower value 0.983 | locus YLR262C, strain YPT6 (second series), stronger effect = lower value 1.01 | locus YLR320W, strain mms22, stronger effect = lower value 1 | locus YLR342W, strain FKS1, stronger effect = lower value 1.01 | locus YLR357W, strain rsc2, stronger effect = lower value 0.993 | locus YLR370C, strain arc18, stronger effect = lower value 0.994 | locus YLR384C, strain iki3, stronger effect = lower value 0.996 | locus YML120C, strain ndi1, stronger effect = lower value 0.991 | locus YMR058W, strain fet3, stronger effect = lower value 0.982 | locus YMR125W, strain sto1, stronger effect = lower value 0.967 | locus YMR129W, stronger effect = lower value 0.993 | locus YMR205C, strain PFK2, stronger effect = lower value 0.991 | locus YMR231W, strain pep5, stronger effect = lower value 1 | locus YNL071W, strain lat1, stronger effect = lower value 1.01 | locus YNL128W, strain TEP1, stronger effect = lower value 0.998 | [5] 0.999 | locus YNL183C, strain NPR1, stronger effect = lower value 0.951 | [6] 0.992 | locus YNL209W, strain ssb2, stronger effect = lower value 0.972 | [7] 1 | locus YNL248C, strain rpa49, stronger effect = lower value 0.965 | locus YNL322C, strain KRE1 (second series), stronger effect = lower value 0.993 | locus YNR049C, strain mso1, stronger effect = lower value 1 | locus YOR001W, strain rrp6, stronger effect = lower value 1 | locus YOR070C, strain gyp1, stronger effect = lower value 0.992 | locus YOR080W, strain dia2, stronger effect = lower value 1.01 | [8] 1 | locus YOR083W, strain WHI5, stronger effect = lower value 0.965 | locus YOR106W, strain vam3, stronger effect = lower value 0.981 | locus YOR231W, strain MKK1, stronger effect = lower value 1.01 | locus YOR265W, strain rbl2, stronger effect = lower value 0.996 | locus YOR270C, strain vph1, stronger effect = lower value 0.992 | locus YOR290C, strain snf2, stronger effect = lower value 0.986 | locus YPL051W, strain arl3, stronger effect = lower value 0.972 | locus YPL078C, strain atp4, stronger effect = lower value 0.995 | locus YPL106C, strain sse1, stronger effect = lower value 0.957 | locus YPL240C, strain hsp82, stronger effect = lower value 0.992 | locus YPL256C, strain CLN2, stronger effect = lower value 0.997

Cc1[nH]c(=O)c(C#N)cc1-c1ccncc1
inactive: locus YAL013W, strain DEP1, stronger effect = lower value 1.02 | [1] 1 | [2] 1.01 | [3] 1.04 | [4] 0.997 | locus YGR078C, strain PAC10, stronger effect = lower value 1.01 | locus YMR263W, strain SAP30, stronger effect = lower value 1.01 | locus YMR307W, strain GAS1, stronger effect = lower value 1.01 | locus YNL153C, strain GIM3, stronger effect = lower value 1.01 | [5] 1.01 | [6] 1.01 | [7] 1.01 | locus YNL322C, strain KRE1, stronger effect = lower value 1.01 | [8] 1.01 | locus YPL241C, strain CIN2, stronger effect = lower value 0.998
